Experimental data from PubChem BioAssay (Tox21).
Results filed as inconclusive are left out. The source made the active and inactive calls. Unless noted, calls come from the whole dose curve; as a rule, active = well fitted curve in the direction sought with a large enough effect in the repeat runs; inconclusive = weak or mixed curves; inactive = no such curve, though single readings can be large; an effect the other way counts as inactive or inconclusive.

Legend:
[1] = qHTS assay to identify small molecule agonists of the vitamin D receptor (VDR) signaling pathway - cell viability counter screen (AID 743224); note: % is set by controls: 0 for no effect and ±100 for the full control effect; nearly all actives have a fitted effect of over 50% in size
In short: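 Cells: VDR-bla, 2,000/well, settled 4 h. Treatment: compounds in DMSO, 16 h, 37C/5% CO2. Readout: CellTiter-Glo luminescence after 30 min RT.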

[2] = qHTS assay to identify small molecule antagonists of the vitamin D receptor (VDR) signaling pathway - cell viability counter screen (AID 743225); note: % is set by controls: 0 for no effect and ±100 for the full control effect; nearly all actives have a fitted effect of over 50% in size
In short: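 VDR-bla HEK 293T cells, 4 h pre-incubation at 37C, then compound plus 1-alpha,25-dihydroxyvitamin D3 (3 nM final) for 16 h. After the beta-lactamase FRET read, CellTiter-Glo was added to the same wells; luminescence after 30 min at room temperature.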

[3] = qHTS assay to identify small molecule agonists of the NFkB signaling pathway (AID 1159509; active = well fitted curve in the direction sought with a large enough effect in the signal ratio in the repeat runs, not every such curve was filed as active; the % refers to the signal ratio; note: % is set by controls: 0 for no effect and ±100 for the full control effect)
In short: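 Readout: FRET fluorescence, 405 nm excitation, 460/530 nm emission; beta-lactamase expression disrupts FRET. Cells: ME-180 stably carrying NF-kB-driven bla reporter. Compound exposure 5 hr, 37 C, 5% CO2.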

[4] = qHTS assay to identify small molecule agonists of the endoplasmic reticulum stress response signaling pathway (AID 1159516; active = well fitted activation curve with a large enough effect in the signal ratio in the repeat runs, not every such curve was filed as active; the % refers to the signal ratio; note: % is set by controls: 0 for no effect and ±100 for the full control effect)
In short: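 Cells are seeded at 1,500 per well and incubated overnight. Compounds in DMSO are added for 5 hr at 37 C, then beta-lactamase FRET substrate for 2 hr at room temperature, and fluorescence at 460 and 530 nm is measured.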

[5] = qHTS assay to identify small molecule agonists of the endoplasmic reticulum stress response signaling pathway - cell viability counter screen (AID 1159517; calls by dose curve;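 note: HeLa cells carrying an ER stress response element beta-lactamase reporter; % is set by controls: 0 for no effect and ±100 for the full control effect; nearly all actives have a fitted effect of over 50% in size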)
In short: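 Cytotoxicity of test compounds toward ESRE-bla HeLa cells was assessed after 5 hr exposure. The luminescent CellTiter-Glo signal was measured 30 min after reagent addition.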

[6] = qHTS assay to identify small molecule antagonists of the retinoid-related orphan receptor gamma (ROR-gamma) signaling pathway - cell viability counter screen (AID 1159520); note: % is set by controls: 0 for no effect and ±100 for the full control effect; nearly all actives have a fitted effect of over 50% in size
In short: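 Tet-on ROR gamma CHO cells (1,000/well) were plated 4 hr, given compounds in DMSO for 2 hr at 37 C, then induced with 1 uM final doxycycline for 16 hr. Viability was read as ATP by CellTiter-Glo luminescence after 30 min.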

[7] = target: Nuclear receptor ROR-gamma (Homo sapiens) (UniProt P51449); experiment: qHTS assay to identify small molecule antagonists of the retinoid-related orphan receptor gamma (ROR-gamma) signaling pathway (AID 1159521)
In short: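 Tet-on RORγ CHO cells carrying a ROR response element–luciferase reporter were pretreated with compounds for 2 h, then induced with 1 uM (final) doxycycline hyclate for 16 h at 37 C. Antagonism was read as decreased ONE-Glo luminescence.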

[8] = qHTS assay to identify small molecule agonists of the AP-1 signaling pathway - cell viability counter screen (AID 1159525; calls by dose curve; note: nearly all actives have a fitted effect of over 55% in size)
In short: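 Each titration point was normalised to DMSO and tetra n-octyl ammonium bromide controls. The read was Cell Titer Glo luminescence after 30 min at RT, following 5 h compound exposure of ME-180 AP-1-bla cells at 37 °C.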

[9] = qHTS assay to identify small molecule agonists of the AP-1 signaling pathway (AID 1159526; calls by dose curve; note: % is set by controls: 0 for no effect and ±100 for the full control effect)
[10] = target: Retinoic acid receptor RXR-alpha (Homo sapiens) (UniProt P19793); experiment: qHTS assay to identify small molecule agonists of the RXR signaling pathway (AID 1159527; calls by dose curve; note: % is set by controls: 0 for no effect and ±100 for the full control effect; nearly all actives have a fitted effect of over 35% in size)
In short: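 GeneBLAzer RXR-alpha-UAS-bla HEK 293T cells in medium with 2% charcoal-stripped FBS, pre-incubated 5 hr at 37 C, then exposed to compounds 16 hr. Beta-lactamase reporter read by FRET substrate, 2 hr room temperature, 460/530 nm emission.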

[11] = qHTS assay to identify small molecule agonists of the RXR signaling pathway - cell viability counter screen (AID 1159529)
In short: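 RXR-alpha-UAS-bla HEK 293T cells in medium with 2% charcoal-stripped FBS were preincubated 5 hr, then exposed to compounds for 16 hr at 37 C. Viability was read as CellTiter-Glo luminescence after 30 min at room temperature.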

[12] = qHTS assay to identify small molecule agonists of the retinoic acid receptor (RAR) signaling pathway (AID 1159553); details: C3RL4 RARE luciferase reporter, agonist, 6 h; activation: at 73.3 µM (top of the series); note: % is set by controls: 0 for no effect and ±100 for the full control effect
In short: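 Seed C3RL4 reporter cells at 1,000 per well and incubate overnight at 37 C. Add compounds in DMSO, incubate 6 hr. Add luciferase reagent, wait 30 min at room temperature, read luminescence.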

[13] = qHTS assay to identify small molecule antagonists of the estrogen related receptor (ERR) signaling pathway from Tox21 library - cell viability counter screen (AID 1224834); note: % is set by controls: 0 for no effect and ±100 for the full control effect; nearly all actives have a fitted effect of over 30% in size
In short: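 ERR cells, 2,000/well; 6 h settle at 37 C/5% CO2; pin-tool compound transfer in DMSO; 17.5 h at 37 C; CellTiter-Fluor, 30 min; fluorescence intensity.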

[14] = target: Luciferin 4-monooxygenase (Photinus pyralis) (UniProt P08659); experiment: qHTS assay to identify small molecule inhibitors of firefly luciferase (AID 1224835); note: % is set by controls: 0 for no effect and ±100 for the full control effect; nearly all actives have a fitted effect of over 25% in size
In short: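 Quantitative HTS format; KM concentrations of both substrates. Purified P. pyralis FLuc activity quantified from luminescence images.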

[15] = qHTS assay to identify small molecule agonists of the constitutive androstane receptor (CAR) signaling pathway - cell viability counter screen (AID 1224836); note: % is set by controls: 0 for no effect and ±100 for the full control effect; nearly all actives have a fitted effect of over 45% in size
In short: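 HepG2 cells stably carrying hCAR and a CYP2B6-2.2kb reporter were plated 4 h, then given compounds at 15 concentrations plus PK11195 (final 0.75 uM). After 23 h at 37 C, viability was read by CellTiter-Fluor fluorescence.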

[16] = qHTS assay to identify small molecule antagonists of the constitutive androstane receptor (CAR) signaling pathway - cell viability counter screen (AID 1224837); note: nearly all actives have a fitted effect of over 45% in size; note: potency is the fitted concentration of half-maximal effect
In short: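 Viability was measured with CellTiter-Fluor in a HepG2 line carrying stably transfected hCAR and a CYP2B6-2.2kb construct. Cells were exposed for 23 hr at 37 C to 15 compound concentrations with 50 nM CITCO as agonist.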

[17] = qHTS assay to identify small molecule antagonists of the retinoid acid receptor (RAR) signaling pathway - cell viability counter screen (AID 1159551); note: % is set by controls: 0 for no effect and ±100 for the full control effect; nearly all actives have a fitted effect of over 35% in size
In short: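 Cells (C3RL4) are plated, incubated overnight, dosed with compound in DMSO, then given retinol at 1 uM final. After 6 h at 37 C, CellTiter-Glo is added and luminescence read following 30 min at room temperature.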

[18] = qHTS assay to identify small molecule antagonists of the retinoic acid receptor (RAR) signaling pathway (AID 1159552)
In short: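 RARE-luc C3RL4 cells; cpds + 1 uM (final) retinol, 6 hr, 37 C/5% CO2; luciferase reagent, 30 min RT, luminescence readout. Inhibitors of retinol-driven signal scored.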

[19] = qHTS assay to identify small molecule agonists of the NFkB signaling pathway - cell viability counter screen (AID 1159515; calls by dose curve; note: % is set by controls: 0 for no effect and ±100 for the full control effect; nearly all actives have a fitted effect of over 55% in size)
In short: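 Cells are seeded (2,000 NFkB-bla ME-180 per well), rested overnight, and dosed with DMSO-dissolved compounds for 5 hr at 37 C. Viability is then read by CellTiter-Glo luminescence after 30 min at room temperature.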

[20] = target: Nuclear receptor subfamily 1 group I member 3 (Homo sapiens) (UniProt Q14994); experiment: qHTS assay to identify small molecule antagonists of the constitutive androstane receptor (CAR) signaling pathway (AID 1224838);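 note: HepG2 cells stably expressing hCAR with CYP2B6 luciferase reporter stimulated by CITCO; % is set by controls: 0 for no effect and ±100 for the full control effect; nearly all actives have a fitted effect of over 40% in size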
In short: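 Antagonist mode used CITCO at a final 50 nM to activate CAR in human hepatoma HepG2 cells carrying stable hCAR and a 2.2 kb CYP2B6 promoter-luciferase construct. Compounds were tested at 15 concentrations over 24 h, with luminescence as the end point.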

Chain of Retinoic acid receptor RXR-alpha (Homo sapiens) (P19793 whole entry, looked up): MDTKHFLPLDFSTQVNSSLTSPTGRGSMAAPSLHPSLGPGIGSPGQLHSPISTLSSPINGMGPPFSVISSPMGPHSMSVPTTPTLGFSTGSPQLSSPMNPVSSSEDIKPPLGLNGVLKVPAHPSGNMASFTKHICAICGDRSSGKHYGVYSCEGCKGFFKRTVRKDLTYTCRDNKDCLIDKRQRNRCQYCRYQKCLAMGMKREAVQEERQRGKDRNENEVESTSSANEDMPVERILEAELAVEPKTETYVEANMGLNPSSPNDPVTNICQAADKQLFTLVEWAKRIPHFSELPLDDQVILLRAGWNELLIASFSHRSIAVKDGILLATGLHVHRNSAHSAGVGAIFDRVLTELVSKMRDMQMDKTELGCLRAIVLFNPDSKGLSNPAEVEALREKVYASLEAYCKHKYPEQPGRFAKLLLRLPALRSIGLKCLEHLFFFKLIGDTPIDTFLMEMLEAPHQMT
Chain of Luciferin 4-monooxygenase (Photinus pyralis) (P08659 whole entry, looked up): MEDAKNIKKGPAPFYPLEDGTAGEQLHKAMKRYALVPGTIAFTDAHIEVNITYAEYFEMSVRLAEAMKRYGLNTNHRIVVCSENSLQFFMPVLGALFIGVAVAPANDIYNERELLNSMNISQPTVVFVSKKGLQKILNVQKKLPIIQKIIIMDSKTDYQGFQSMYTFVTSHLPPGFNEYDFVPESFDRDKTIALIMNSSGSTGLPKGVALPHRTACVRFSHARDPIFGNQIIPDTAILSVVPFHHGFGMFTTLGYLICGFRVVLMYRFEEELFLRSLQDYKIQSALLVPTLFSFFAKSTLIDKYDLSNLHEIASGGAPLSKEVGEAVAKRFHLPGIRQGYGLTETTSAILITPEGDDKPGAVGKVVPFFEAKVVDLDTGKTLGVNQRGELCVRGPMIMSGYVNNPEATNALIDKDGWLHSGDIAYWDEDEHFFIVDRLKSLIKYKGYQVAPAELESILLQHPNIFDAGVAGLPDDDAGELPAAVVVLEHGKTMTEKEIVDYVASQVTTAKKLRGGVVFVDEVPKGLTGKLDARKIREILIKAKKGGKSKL
Chain of Nuclear receptor subfamily 1 group I member 3 (Homo sapiens) (Q14994 whole entry, looked up): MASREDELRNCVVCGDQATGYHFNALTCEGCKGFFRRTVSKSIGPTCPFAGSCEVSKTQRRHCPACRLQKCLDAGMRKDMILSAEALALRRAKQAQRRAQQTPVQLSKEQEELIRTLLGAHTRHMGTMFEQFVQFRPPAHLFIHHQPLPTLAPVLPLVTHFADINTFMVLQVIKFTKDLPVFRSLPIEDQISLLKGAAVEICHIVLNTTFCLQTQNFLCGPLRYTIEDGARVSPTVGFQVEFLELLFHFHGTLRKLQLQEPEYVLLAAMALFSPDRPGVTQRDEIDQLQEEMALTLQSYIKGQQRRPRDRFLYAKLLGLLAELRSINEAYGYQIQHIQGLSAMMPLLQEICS

Cc1cccc(NC(=S)N(C)C)c1
inactive: outcome [1] | outcome [2] | outcome [3] | outcome [4] | outcome [5] | outcome [6] | outcome [7] | outcome [8] | outcome [9] | Potency [10] | outcome [11] | Potency [12] | Potency [13] | Potency [14] | outcome [15]
active: Potency [16] 61.1 µM

CCCCCCCCCCCCCCCCI
inactive: outcome [1] | outcome [2] | outcome [3] | outcome [4] | outcome [5] | activity, negative = cytotoxicity [6] -0.188% [at 19 µM] | activity change, negative = inhibition [7] 2.8% [at 19 µM] | viability change, negative = cytotoxic [8] -11.4% [at 15.8 µM] | activation [9] -9.43% [at 15.8 µM] | activity change, negative = cytotoxicity [11] 14.9% [at 15.8 µM] | activity change, negative = cytotoxicity [17] -0.67% [at 19 µM] | activity, negative = inhibition [18] -6.93% [at 19 µM] | Potency [12] | viability change, negative = cytotoxic [13] 1.65% [at 19 µM] | activity change, negative = inhibition [14] 0.965% [at 23.6 µM] | viability change, negative = cytotoxic [15] -8.08% [at 19 µM]

CCCCCC(=O)OCC
inactive: outcome [1] | outcome [2] | outcome [19] | outcome [4] | outcome [5] | outcome [6] | outcome [7] | outcome [8] | outcome [9] | Potency [10] | outcome [11] | outcome [17] | Potency [18] | Potency [12] | Potency [13] | Potency [14] | outcome [15] | Potency [16]

Cc1cccc(Nc2ccncc2S(=O)(=O)NC(=O)NC(C)C)c1
inactive: outcome [1] | outcome [2] | outcome [3] | outcome [4] | outcome [5] | outcome [6] | outcome [7] | outcome [8] | outcome [9] | Potency [10] | outcome [11] | outcome [17] | Potency [18] | Potency [12] | Potency [13] | Potency [14] | outcome [15] | Potency [16]

COCCOCCOCCOC
inactive: outcome [1] | outcome [3] | outcome [4] | outcome [5] | outcome [6] | outcome [8] | outcome [9] | Potency [10] | outcome [11] | outcome [17] | Potency [18] | Potency [12] | Potency [13] | Potency [14] | Potency [16]

O=C(COCCOCCOCC(=O)Nc1c(I)cc(I)c(C(=O)O)c1I)Nc1c(I)cc(I)c(C(=O)O)c1I
inactive: outcome [1] | outcome [2] | outcome [19] | outcome [4] | outcome [5] | outcome [6] | outcome [7] | outcome [8] | outcome [9] | Potency [10] | outcome [11] | outcome [17] | Potency [18] | Potency [12] | Potency [13] | Potency [14] | outcome [15] | Potency [16]

CCCCOC(=O)C(=O)OCCCC
inactive: outcome [1] | outcome [2] | outcome [3] | outcome [4] | outcome [5] | outcome [6] | outcome [7] | outcome [8] | outcome [9] | outcome [11] | outcome [17] | Potency [18] | Potency [12] | Potency [13] | outcome [15] | Potency [20]

CCC1Nc2cc(Cl)c(S(N)(=O)=O)cc2S(=O)(=O)N1 (stereo not drawn)
inactive: outcome [1] | outcome [3] | outcome [4] | outcome [5] | outcome [6] | outcome [7] | outcome [8] | outcome [9] | outcome [11] | outcome [17] | Potency [18] | Potency [12] | Potency [13] | Potency [14] | outcome [15] | Potency [16]

Nc1ccc(S(=O)(=O)Nc2ccccn2)cc1
inactive: outcome [1] | outcome [2] | outcome [3] | outcome [4] | outcome [5] | outcome [6] | outcome [7] | outcome [8] | outcome [9] | Potency [10] | outcome [11] | outcome [17] | Potency [18] | Potency [12] | Potency [14] | outcome [15] | Potency [16]

F[Si-2](F)(F)(F)(F)F
inactive: outcome [1] | outcome [2] | outcome [3] | outcome [4] | outcome [5] | outcome [6] | outcome [7] | outcome [8] | outcome [9] | Potency [10] | outcome [11] | Potency [18] | Potency [12] | outcome [15] | Potency [16]

CCC1COC(=O)O1 (stereo not drawn)
inactive: outcome [1] | outcome [2] | outcome [3] | outcome [4] | outcome [5] | outcome [6] | outcome [7] | outcome [8] | outcome [9] | Potency [10] | outcome [11] | outcome [17] | Potency [18] | Potency [12] | Potency [13] | Potency [14] | outcome [15] | Potency [16]

C=CCOCC(O)CCl (stereo not drawn)
inactive: outcome [1] | outcome [2] | outcome [3] | outcome [4] | outcome [5] | outcome [6] | outcome [7] | outcome [8] | outcome [9] | Potency [10] | outcome [11] | outcome [17] | Potency [18] | Potency [12] | Potency [13] | Potency [14] | outcome [15] | Potency [16]

NCCc1ccn[nH]1
inactive: outcome [1] | outcome [3] | outcome [4] | outcome [5] | outcome [6] | outcome [7] | outcome [8] | outcome [9] | Potency [10] | outcome [11] | outcome [17] | Potency [18] | Potency [12] | Potency [13] | Potency [14] | outcome [15] | Potency [16]

O=P(O)(O)OCC(O)CO (stereo not drawn)
inactive: outcome [1] | outcome [2] | outcome [3] | outcome [4] | outcome [5] | outcome [6] | outcome [7] | outcome [8] | outcome [9] | outcome [11] | outcome [17] | Potency [18] | Potency [12] | Potency [13] | Potency [14] | outcome [15] | Potency [16]

CCC(O)C(C)(C)C (stereo not drawn)
inactive: outcome [1] | outcome [2] | outcome [3] | outcome [4] | outcome [5] | outcome [6] | outcome [7] | outcome [8] | outcome [9] | Potency [10] | outcome [11] | outcome [17] | Potency [18] | Potency [12] | Potency [13] | Potency [14] | outcome [15]

O=C1c2ccccc2-c2ccccc21
inactive: outcome [1] | outcome [3] | outcome [4] | outcome [5] | outcome [6] | outcome [7] | outcome [8] | outcome [9] | Potency [10] | outcome [11] | outcome [17] | Potency [18] | Potency [12] | Potency [13] | outcome [15] | Potency [20]
